Data published in paper PMC7862700, “An all-to-all approach to the identification of sequence-specific readers for epigenetic DNA modifications on cytosine”.

Key:
Assay in all cases: DAPPL (digital affinity profiling via proximity ligation, sequencing); 10 mM Tris-HCl pH 7.5, 50 mM NaCl, 1 mM DTT, 4% glycerol, room temperature, 30 min; GST-TFs on glutathione beads, 16-mer random dsDNA library, 0.1% formaldehyde crosslink after washing; high values mean tight binding
Settings in all cases: protein: recombinant; tags: N-terminal GST; dsDNA, one strand shown
[1] = target: T1, FLI1 (Homo sapiens, UniProt Q01543 1-452)
T1 sequence: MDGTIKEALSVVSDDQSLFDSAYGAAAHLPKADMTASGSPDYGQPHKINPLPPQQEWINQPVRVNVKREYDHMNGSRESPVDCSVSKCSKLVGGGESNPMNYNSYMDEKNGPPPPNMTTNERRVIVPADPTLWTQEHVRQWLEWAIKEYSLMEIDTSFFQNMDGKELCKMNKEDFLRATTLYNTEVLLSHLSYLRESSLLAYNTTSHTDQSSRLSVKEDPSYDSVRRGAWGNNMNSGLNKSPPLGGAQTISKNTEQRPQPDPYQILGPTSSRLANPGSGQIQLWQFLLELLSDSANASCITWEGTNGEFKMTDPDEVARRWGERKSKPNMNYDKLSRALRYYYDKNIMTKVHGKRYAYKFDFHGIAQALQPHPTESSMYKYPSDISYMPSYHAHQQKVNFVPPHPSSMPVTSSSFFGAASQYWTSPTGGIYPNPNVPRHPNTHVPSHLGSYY
Method in brief: (§1)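 Binding signal is each hexamer's read frequency for a factor divided by its frequency in the tag-only sample. The factors were GST-fused human transcription factors from yeast, captured on glutathione beads, DNA-barcoded and pooled with that sample. Pools were incubated with 200 nmole of a random double-stranded 16-mer DNA library in Tris/NaCl/DTT/glycerol buffer at room temperature for 30 min, then washed, crosslinked with 0.1% formaldehyde, proximity-ligated with BsaI/T4 ligase (1 h, 37 °C), PCR-amplified and sequenced on an Illumina NextSeq500.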

[2] = target: T2, ELK1 (Homo sapiens, UniProt P19419 1-428)
T2 sequence: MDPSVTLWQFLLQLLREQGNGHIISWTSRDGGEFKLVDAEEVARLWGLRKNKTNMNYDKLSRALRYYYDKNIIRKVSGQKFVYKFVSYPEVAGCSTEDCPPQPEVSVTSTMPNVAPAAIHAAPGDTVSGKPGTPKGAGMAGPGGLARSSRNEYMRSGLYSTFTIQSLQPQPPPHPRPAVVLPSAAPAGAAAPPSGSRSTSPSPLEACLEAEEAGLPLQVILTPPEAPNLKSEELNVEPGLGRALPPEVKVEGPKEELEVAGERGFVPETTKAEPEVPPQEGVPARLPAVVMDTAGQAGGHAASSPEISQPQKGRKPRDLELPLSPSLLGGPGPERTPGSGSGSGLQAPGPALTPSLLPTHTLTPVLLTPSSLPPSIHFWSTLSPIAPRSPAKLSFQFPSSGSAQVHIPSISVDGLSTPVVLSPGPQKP
Method in brief: as §1

[3] = target: T3, GABPA (Homo sapiens, UniProt Q06546 1-454)
T3 sequence: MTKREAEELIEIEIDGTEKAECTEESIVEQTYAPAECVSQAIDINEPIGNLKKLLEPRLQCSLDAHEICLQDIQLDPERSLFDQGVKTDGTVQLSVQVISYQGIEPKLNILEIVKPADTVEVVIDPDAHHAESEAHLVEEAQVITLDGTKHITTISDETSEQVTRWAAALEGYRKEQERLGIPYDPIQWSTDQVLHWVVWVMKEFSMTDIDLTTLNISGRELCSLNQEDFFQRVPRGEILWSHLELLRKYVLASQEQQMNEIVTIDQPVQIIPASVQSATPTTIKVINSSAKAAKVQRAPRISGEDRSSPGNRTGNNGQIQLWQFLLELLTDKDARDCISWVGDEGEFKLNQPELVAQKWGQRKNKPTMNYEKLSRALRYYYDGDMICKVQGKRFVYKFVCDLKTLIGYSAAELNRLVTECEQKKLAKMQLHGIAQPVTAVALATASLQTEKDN
Method in brief: as §1

[4] = target: T4, ERG (Homo sapiens, UniProt P11308 1-479)
T4 sequence: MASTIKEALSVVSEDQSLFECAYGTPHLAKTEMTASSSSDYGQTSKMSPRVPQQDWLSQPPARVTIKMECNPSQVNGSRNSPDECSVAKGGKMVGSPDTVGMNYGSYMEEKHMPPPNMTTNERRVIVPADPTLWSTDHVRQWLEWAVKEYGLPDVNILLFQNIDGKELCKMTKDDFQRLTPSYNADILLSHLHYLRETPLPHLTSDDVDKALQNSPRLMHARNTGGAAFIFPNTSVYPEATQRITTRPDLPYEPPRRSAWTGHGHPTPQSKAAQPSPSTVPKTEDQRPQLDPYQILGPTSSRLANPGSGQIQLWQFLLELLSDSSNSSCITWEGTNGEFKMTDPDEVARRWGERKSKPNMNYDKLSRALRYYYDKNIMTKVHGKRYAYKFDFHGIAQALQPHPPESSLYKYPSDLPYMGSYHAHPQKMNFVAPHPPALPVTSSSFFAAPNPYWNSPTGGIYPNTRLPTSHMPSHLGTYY
Method in brief: as §1

[5] = target: ELF1 (Homo sapiens, UniProt P32519 1-619)
Method in brief: as §1

[6] = target: T5, EHF (Homo sapiens, UniProt Q9NZC4 1-300)
T5 sequence: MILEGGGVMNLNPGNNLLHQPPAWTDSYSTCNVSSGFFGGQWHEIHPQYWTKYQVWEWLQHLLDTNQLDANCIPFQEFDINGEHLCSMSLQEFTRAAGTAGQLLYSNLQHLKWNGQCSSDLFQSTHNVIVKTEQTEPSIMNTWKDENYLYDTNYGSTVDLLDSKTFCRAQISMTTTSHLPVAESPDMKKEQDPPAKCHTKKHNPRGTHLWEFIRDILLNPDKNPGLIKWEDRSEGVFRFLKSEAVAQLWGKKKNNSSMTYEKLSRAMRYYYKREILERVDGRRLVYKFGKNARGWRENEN
Method in brief: as §1

[7] = target: SPI1 (Homo sapiens, UniProt P17947 1-270)
Method in brief: as §1

[8] = target: SPIB (Homo sapiens, UniProt Q01892 1-262)
Method in brief: as §1

[9] = target: T6, ELK3 (Homo sapiens, UniProt P41970 1-407)
T6 sequence: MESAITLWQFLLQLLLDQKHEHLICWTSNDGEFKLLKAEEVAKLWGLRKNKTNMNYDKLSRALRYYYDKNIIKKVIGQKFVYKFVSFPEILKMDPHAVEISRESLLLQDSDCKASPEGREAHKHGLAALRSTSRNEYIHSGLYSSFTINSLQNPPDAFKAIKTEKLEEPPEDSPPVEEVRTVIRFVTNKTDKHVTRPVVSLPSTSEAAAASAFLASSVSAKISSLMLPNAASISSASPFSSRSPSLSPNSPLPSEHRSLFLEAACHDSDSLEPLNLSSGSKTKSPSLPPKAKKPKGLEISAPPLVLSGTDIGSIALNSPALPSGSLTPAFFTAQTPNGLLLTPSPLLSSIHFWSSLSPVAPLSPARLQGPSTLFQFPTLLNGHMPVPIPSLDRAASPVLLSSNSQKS
Method in brief: as §1

ELF1, sequence (P32519 whole entry): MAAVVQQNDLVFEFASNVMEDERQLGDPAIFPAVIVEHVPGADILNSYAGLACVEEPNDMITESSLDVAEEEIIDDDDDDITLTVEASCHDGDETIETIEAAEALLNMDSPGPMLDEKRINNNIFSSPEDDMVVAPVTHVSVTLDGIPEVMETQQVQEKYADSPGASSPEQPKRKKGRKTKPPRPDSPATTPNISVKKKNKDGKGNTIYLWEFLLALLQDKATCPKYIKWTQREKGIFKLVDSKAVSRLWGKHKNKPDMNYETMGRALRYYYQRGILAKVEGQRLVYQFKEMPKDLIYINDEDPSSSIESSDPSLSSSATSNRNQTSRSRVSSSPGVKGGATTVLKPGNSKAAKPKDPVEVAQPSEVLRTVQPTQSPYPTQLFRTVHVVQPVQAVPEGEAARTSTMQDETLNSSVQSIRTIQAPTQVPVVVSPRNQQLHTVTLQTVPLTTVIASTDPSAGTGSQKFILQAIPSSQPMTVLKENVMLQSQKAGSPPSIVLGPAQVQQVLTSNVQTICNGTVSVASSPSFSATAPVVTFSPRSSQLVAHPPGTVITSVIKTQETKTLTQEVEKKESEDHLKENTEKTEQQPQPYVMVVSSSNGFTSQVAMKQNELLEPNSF
SPIB, sequence (Q01892 whole entry): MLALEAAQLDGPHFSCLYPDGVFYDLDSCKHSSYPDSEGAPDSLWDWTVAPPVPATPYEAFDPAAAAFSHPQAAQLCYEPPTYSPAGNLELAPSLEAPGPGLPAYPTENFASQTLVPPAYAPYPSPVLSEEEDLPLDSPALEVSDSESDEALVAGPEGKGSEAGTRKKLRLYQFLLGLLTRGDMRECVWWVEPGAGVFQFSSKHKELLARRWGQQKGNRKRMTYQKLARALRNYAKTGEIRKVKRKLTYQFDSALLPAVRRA

| Sequence | binding signal [1] | binding signal [2] | binding signal [3] | binding signal [4] | binding signal [5] | binding signal [6] | binding signal [7] | binding signal [8] | binding signal [9] |
| --- | --- | --- | --- | --- | --- | --- | --- | --- | --- |
| GTCTCG | 1.36 fold enrichment (6-mer frequency, TF over GST control) | 1.37 fold enrichment (6-mer frequency, TF over GST control) | 1.3 fold enrichment (6-mer frequency, TF over GST control) | 1.26 fold enrichment (6-mer frequency, TF over GST control) | 1.32 fold enrichment (6-mer frequency, TF over GST control) | 1.28 fold enrichment (6-mer frequency, TF over GST control) | 1.33 fold enrichment (6-mer frequency, TF over GST control) | 1.43 fold enrichment (6-mer frequency, TF over GST control) | 1.37 fold enrichment (6-mer frequency, TF over GST control) |
| GAAATA | 1.45 fold enrichment (6-mer frequency, TF over GST control) | 1.42 fold enrichment (6-mer frequency, TF over GST control) | 1.48 fold enrichment (6-mer frequency, TF over GST control) | 1.61 fold enrichment (6-mer frequency, TF over GST control) | 1.45 fold enrichment (6-mer frequency, TF over GST control) | 1.64 fold enrichment (6-mer frequency, TF over GST control) | 1.49 fold enrichment (6-mer frequency, TF over GST control) | 1.54 fold enrichment (6-mer frequency, TF over GST control) | 1.5 fold enrichment (6-mer frequency, TF over GST control) |
| CCTGGA | 1.53 fold enrichment (6-mer frequency, TF over GST control) | 1.44 fold enrichment (6-mer frequency, TF over GST control) | 1.43 fold enrichment (6-mer frequency, TF over GST control) | 1.45 fold enrichment (6-mer frequency, TF over GST control) | 1.4 fold enrichment (6-mer frequency, TF over GST control) | 1.44 fold enrichment (6-mer frequency, TF over GST control) | 1.21 fold enrichment (6-mer frequency, TF over GST control) | 1.5 fold enrichment (6-mer frequency, TF over GST control) | 1.39 fold enrichment (6-mer frequency, TF over GST control) |
| TCTTAA | 1.18 fold enrichment (6-mer frequency, TF over GST control) | 1.13 fold enrichment (6-mer frequency, TF over GST control) | 1.16 fold enrichment (6-mer frequency, TF over GST control) | 1.21 fold enrichment (6-mer frequency, TF over GST control) | 1.23 fold enrichment (6-mer frequency, TF over GST control) | 1.09 fold enrichment (6-mer frequency, TF over GST control) | 1.23 fold enrichment (6-mer frequency, TF over GST control) | 1.23 fold enrichment (6-mer frequency, TF over GST control) | 1.23 fold enrichment (6-mer frequency, TF over GST control) |
| ATGCAA | 1.32 fold enrichment (6-mer frequency, TF over GST control) | 1.26 fold enrichment (6-mer frequency, TF over GST control) | 1.27 fold enrichment (6-mer frequency, TF over GST control) | 1.29 fold enrichment (6-mer frequency, TF over GST control) | 1.25 fold enrichment (6-mer frequency, TF over GST control) | 1.25 fold enrichment (6-mer frequency, TF over GST control) | 1.2 fold enrichment (6-mer frequency, TF over GST control) | 1.26 fold enrichment (6-mer frequency, TF over GST control) | 1.18 fold enrichment (6-mer frequency, TF over GST control) |
| ACATAT | 1.18 fold enrichment (6-mer frequency, TF over GST control) | 1.25 fold enrichment (6-mer frequency, TF over GST control) | 1.3 fold enrichment (6-mer frequency, TF over GST control) | 1.25 fold enrichment (6-mer frequency, TF over GST control) | 1.27 fold enrichment (6-mer frequency, TF over GST control) | 1.22 fold enrichment (6-mer frequency, TF over GST control) | 1.2 fold enrichment (6-mer frequency, TF over GST control) | 1.2 fold enrichment (6-mer frequency, TF over GST control) | 1.28 fold enrichment (6-mer frequency, TF over GST control) |
| CAAGAT | 1.04 fold enrichment (6-mer frequency, TF over GST control) | 1.04 fold enrichment (6-mer frequency, TF over GST control) | 1.17 fold enrichment (6-mer frequency, TF over GST control) | 1.05 fold enrichment (6-mer frequency, TF over GST control) | 1.06 fold enrichment (6-mer frequency, TF over GST control) | 1.04 fold enrichment (6-mer frequency, TF over GST control) | 1.01 fold enrichment (6-mer frequency, TF over GST control) | 1.01 fold enrichment (6-mer frequency, TF over GST control) | 1.14 fold enrichment (6-mer frequency, TF over GST control) |
